From PubChem
S2 tox: reduces viability in counter-screen for ATXN expression inhibitors. Potency, µM (doses to about 56.7 µM), most hits filed as cytotoxic. 400,000 compounds, 0.49% hits. S2 cells (HEK-293 line with an ATXN2-luciferase reporter) viability, CellTiter-Fluor protease fluorescence, 24 h; further: nearly all actives have a fitted effect of over 40% in size
TGFb inhibitor: blocks TGF-b signaling; HepG2 CAGA-GFP TGF-b/SMAD3 reporter, GFP fluorescence, 18 h; TGF-beta stimulated, 500 pg/mL final; Potency, µM (top dose mostly 46.1 µM), hits mostly inhibitors; 410,000 compounds, 1.2% hits; further: nearly all actives have a fitted effect of over 65% in size
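First, reporter cells (HEPG2 CAGA-GFP) rested 2 h at 37 degrees C. Next, compounds were pinned in and TGF-beta added to 500 pg/mL final. After 18 h, GFP was imaged per cell and summed per well.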
DT40 TDP1 no CPT: qHTS for Inhibitors of human tyrosyl-DNA phosphodiesterase 1 (TDP1): qHTS in cells in absence of CPT; Potency, µM (top dose mostly 46.2 µM), actives largely listed as inhibitors; 420,000 compounds, 15% hits; AID 686978, 2013; DT40 Tdp1-/- hTDP1 cells, no CPT, ATP luminescence, 48 h; further: nearly all actives have a fitted effect of over 55% in size
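Luminescent ATP content (CellTiter-Glo) served as the growth readout. Knockout chicken DT40 cells expressing human TDP1 were exposed to compounds without camptothecin for a minimum 48 hr at 37 °C.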
HepG2 tox: kills HepG2 cells in TGF-b inhibitor counter-screen. 410,000 compounds, 0.76% hits. AID 588856. HepG2 CAGA-GFP viability, ATP luminescence, 18 h. Potency, µM (highest dose often 46.1 µM), usual class: cytotoxic
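CellTiter-Glo luminescence gave cytotoxicity after 18 hours at 37 degrees C. The cells were HepG2 CAGA-GFP in 1% FBS DMEM, stimulated with 500 pg/mL TGF-beta after compound addition. %Activity was normalised to no-cell wells (complete cell-killing) and DMSO (no toxicity), and curves were fitted and classified.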
ATXN2 expr inh: reduces ATXN2 reporter expression in HEK-293 cells; HEK-293 ATXN2-luciferase reporter, luminescence, 24 h; AID 1745845; Potency, µM (series often up to 57 µM), most hits filed as inhibitors; 360,000 compounds, 0.72% hits; further: nearly all actives have a fitted effect of over 55% in size
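ATXN2-luciferase reporter cells (luciferase flanked by upstream and downstream ATXN2 gene portions) were treated 24 h at 37 °C with compounds at up to 57 uM. SteadyGlo luminescence gave expression; GF-AFC fluorescence gave viability.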
TDP1 cell CPT: growth inhibition of DT40 Tdp1-/-;hTDP1 cells with camptothecin (screen for TDP1 inhibitors); chicken DT40 Tdp1-/-;hTDP1 cells + 20 nM CPT, ATP luminescence, 48 h; Potency, µM (doses to about 46.2 µM), actives largely listed as inhibitors; 420,000 compounds, 12% hits; AID 686979; further: nearly all actives have a fitted effect of over 55% in size
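Chicken DT40 Tdp1-/- cells complemented with human TDP1, 400 cells/well, exposed to compounds plus 20 nM camptothecin for at least 48 h at 37 C; viability read as ATP content by CellTiter-Glo luminescence.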
A number is an active result; [ ] = dose if it differs, or a comment. The list is not random: actives were taken first. Their share in the collection is about 17%. The call rests on the fitted dose curve; in most records, active means well fitted curve in the direction sought with a large enough effect; inconclusive means small, poorly fitted or top-dose-only effect, or another doubt; inactive means no such curve, though single readings can be large; an effect the other way counts as inactive or inconclusive.

For COCCCNC(=O)C[C@H]1C[C@H](C(=O)N2CCOCC2)[C@@]2(C)c3[nH]c4cc(-c5ccco5)ccc4c3CCN2C1=O the results were S2 tox inactive, TGFb inhibitor inactive, DT40 TDP1 no CPT inconclusive, HepG2 tox inactive, ATXN2 expr inh inactive and TDP1 cell CPT inconclusive.
For CC1(Cc2cc(Cl)ccc2C(F)(F)F)C(=O)Nc2cc(F)ccc21 (centres undefined) the results were S2 tox inconclusive, TGFb inhibitor inconclusive, DT40 TDP1 no CPT 15µM, HepG2 tox inactive, ATXN2 expr inh inconclusive and TDP1 cell CPT 26µM.
Screening Cc1cccc(OCC(=O)NCC2(N3CCN(C)CC3)CCCCC2)c1C returned TGFb inhibitor inactive, DT40 TDP1 no CPT inconclusive, HepG2 tox inactive and TDP1 cell CPT inconclusive.
Screening CCOC(=O)N1CCc2c(sc3c2c(=O)n(-c2ccccc2)c(=O)n3CC(=O)Nc2ccc(OC)cc2OC)C1 returned S2 tox inactive, TGFb inhibitor inactive, DT40 TDP1 no CPT inconclusive, HepG2 tox inactive, ATXN2 expr inh inactive and TDP1 cell CPT inconclusive.
For CCc1noc(C)c1C(=O)N1CCN(S(=O)(=O)c2ccc(Br)cc2)CC1 the results were S2 tox inactive, TGFb inhibitor inconclusive, DT40 TDP1 no CPT inactive, HepG2 tox inactive, ATXN2 expr inh inactive and TDP1 cell CPT inactive.
For CCc1nc2ccc(C(=O)NCc3ccccc3OC)cn2c1N(C)Cc1ccc(N(C)C)cc1 the results were S2 tox inactive, TGFb inhibitor inactive, DT40 TDP1 no CPT 21µM, HepG2 tox inactive, ATXN2 expr inh inactive and TDP1 cell CPT 21µM.
Oc1ccc(Cl)cc1C1C=C(c2ccc3c(c2)OCO3)NC(c2ccc(Br)cc2)N1 (centres undefined) was read as TGFb inhibitor inactive, DT40 TDP1 no CPT inconclusive, HepG2 tox inactive and TDP1 cell CPT 16µM.
Screening CCCCOc1ccc(C(=O)NCc2ccccn2)cc1 returned S2 tox inactive, TGFb inhibitor inactive, DT40 TDP1 no CPT inactive, HepG2 tox inactive, ATXN2 expr inh inactive and TDP1 cell CPT inactive.
For COc1ccc(C(=O)NCC(c2cccnc2)N2CCc3ccccc3C2)cc1 (centres undefined) the results were TGFb inhibitor inconclusive, DT40 TDP1 no CPT 20.6µM, HepG2 tox inactive and TDP1 cell CPT 11.6µM.
Screening Cc1nc(Nc2ccccc2)c2oc3ccc(Cl)cc3c2n1 returned S2 tox inactive, TGFb inhibitor inconclusive, DT40 TDP1 no CPT 23µM, HepG2 tox inactive, ATXN2 expr inh inactive and TDP1 cell CPT inconclusive.
Screening CN(N=O)C(=O)N[C@@H]1[C@@H](O)[C@H](O)[C@@H](CO)O[C@@H]1O returned S2 tox inactive, DT40 TDP1 no CPT inactive, ATXN2 expr inh inactive and TDP1 cell CPT inactive.
Cc1nc(Nc2ccc(Cl)cc2)cc(-c2ccccc2)n1 was read as S2 tox inconclusive, TGFb inhibitor inconclusive, DT40 TDP1 no CPT inactive, HepG2 tox inactive, ATXN2 expr inh inconclusive and TDP1 cell CPT 23µM.
Screening CSC1=NC(C(Cl)(Cl)Cl)N=C(c2ccc(C)cc2)N1 (centres undefined) returned S2 tox inconclusive, TGFb inhibitor inconclusive, DT40 TDP1 no CPT 0.58µM, HepG2 tox inactive, ATXN2 expr inh inactive and TDP1 cell CPT 0.82µM.
For COc1ccc([N+](=O)[O-])cc1NC(=O)c1ccc(N(Cc2ccccc2Cl)S(C)(=O)=O)cc1 the results were S2 tox inactive, TGFb inhibitor inactive, DT40 TDP1 no CPT inconclusive, HepG2 tox inactive, ATXN2 expr inh inactive and TDP1 cell CPT inactive.
`Cc1nc2ccccc2c(=O)n1NCc1cccs1` gave S2 tox inactive, TGFb inhibitor inactive, DT40 TDP1 no CPT inconclusive, HepG2 tox inactive, ATXN2 expr inh inactive and TDP1 cell CPT inactive.
For OC[C@H]1O[C@@H](O[C@H]2[C@H](O)[C@@H](O)[C@H](O)O[C@@H]2CO)[C@H](O)[C@@H](O)[C@@H]1O the results were DT40 TDP1 no CPT inactive and TDP1 cell CPT inactive.
Screening CSc1nnc(-c2ccccc2)o1 returned S2 tox inactive, TGFb inhibitor inactive, DT40 TDP1 no CPT inactive, HepG2 tox inactive, ATXN2 expr inh inactive and TDP1 cell CPT inactive.
Screening CC(C)(C)S(=O)N1Cc2cc(=O)n(Cc3ccccc3)cc2[C@@H]1CCO (some centres undefined) returned S2 tox inactive, TGFb inhibitor inactive, DT40 TDP1 no CPT inactive, HepG2 tox inactive, ATXN2 expr inh inactive and TDP1 cell CPT inactive.
`NC(=O)[C@H]1CC2(CC(c3cccc(NC(=O)COc4ccc(Cl)cc4)c3)=NO2)CN1C(=O)c1ccccc1C(=O)c1ccccc1` (some centres undefined) gave S2 tox inconclusive, TGFb inhibitor inconclusive, DT40 TDP1 no CPT 18µM, HepG2 tox inactive, ATXN2 expr inh inconclusive and TDP1 cell CPT 21µM.
`CCc1nc2ccc(C(=O)N(CC)CCN(C)C)cn2c1N(CC)CCOC` gave S2 tox inactive, TGFb inhibitor inactive, DT40 TDP1 no CPT inactive, HepG2 tox inactive, ATXN2 expr inh inactive and TDP1 cell CPT inactive.
For O=C1C=C(c2ccccc2)C[C@@H](c2ccc3c(c2)OCO3)C1 the results were S2 tox inactive, TGFb inhibitor inactive, DT40 TDP1 no CPT inactive, HepG2 tox inactive, ATXN2 expr inh inactive and TDP1 cell CPT inactive.
`CN(C)c1ccc(/C=C/c2cc(=O)[nH]c3ccccc23)cc1` gave TGFb inhibitor inactive, DT40 TDP1 no CPT inactive, HepG2 tox inactive and TDP1 cell CPT inactive.
`CC(=O)N/N=C/c1ccc([N+](=O)[O-])o1` gave S2 tox inactive, DT40 TDP1 no CPT 21.1µM, ATXN2 expr inh inactive and TDP1 cell CPT inconclusive.
`CCCCNC(=O)c1onc(CSc2ccc(Cl)cc2)c1C(=O)NCCCC` gave S2 tox inactive, TGFb inhibitor inconclusive, DT40 TDP1 no CPT inconclusive, HepG2 tox inactive, ATXN2 expr inh inactive and TDP1 cell CPT inconclusive.
For CN(C)c1ccc(/C=C2\c3ccccc3-c3ccc(N(C)C)cc32)cc1 the results were TGFb inhibitor inactive, DT40 TDP1 no CPT inconclusive, HepG2 tox inactive and TDP1 cell CPT inactive.
`CN(C)c1ccc(CC2CCc3ccccc32)cc1` (centres undefined) gave TGFb inhibitor inactive, DT40 TDP1 no CPT inactive, HepG2 tox inactive and TDP1 cell CPT inconclusive.
For C=CC[C@H](CC(=O)NCCO)C(=O)N[C@@H](COC(=O)[C@H](CC=C)CC(=O)OC(C)(C)C)Cc1ccccc1 the results were S2 tox inactive, TGFb inhibitor inactive, DT40 TDP1 no CPT inactive, HepG2 tox inactive, ATXN2 expr inh inactive and TDP1 cell CPT inconclusive.
`N#CC1c2ccccc2-c2ccccc2N1C(=O)c1ccccc1` (centres undefined) gave S2 tox inactive, TGFb inhibitor inactive, DT40 TDP1 no CPT 5.8µM, HepG2 tox inactive and TDP1 cell CPT 5.8µM.
For COc1ccc(CCNC(=O)c2ccc(F)c(S(=O)(=O)N3CCCCC3)c2)cc1 the results were S2 tox inconclusive, TGFb inhibitor inactive, DT40 TDP1 no CPT 23.1µM, HepG2 tox inactive and TDP1 cell CPT inconclusive.
Fc1cccc2sc(Nc3nc4ccccc4s3)nc12 was read as S2 tox inactive, TGFb inhibitor inactive, DT40 TDP1 no CPT 12µM, HepG2 tox inactive, ATXN2 expr inh inactive and TDP1 cell CPT inconclusive.
